# Assay outcomes (PubChem)
# BoNT A protease = blocks Botulinum neurotoxin A light chain protease | multiplex microsphere protease substrate cleavage, flow cytometry | inhibition, % at 10 µM | 360,000 tested, 0.17% active | AID 588499
# SARS 3CLpro inh = SARS-CoV 3CLpro protease inhibition; P0C6X7; recombinant SARS-CoV 3CLpro, quenched FRET peptide cleavage; inhibition, % at 6 µM; 290,000 tested, 0.14% active; in the data active = inhibition above about 12%
# CCHF vOTU inh = blocks the CCHF virus ovarian tumor domain protease; CCHFV vOTU protease, Pep-AMC fluorescence; inhibition, % at 11.5 µM; 370,000 tested, 0.55% active; AID 651958; in the data active = inhibition above about 30%
# Anthrax LF prot = blocks Bacillus anthracis lethal factor protease. P15917. multiplex microsphere protease cleavage assay, LF. inhibition, % at 10 µM. 360,000 tested, 0.12% active
# Autofluor counter = counter-screen for toxin protease inhibitors: compound fluorescence. AID 624483. compound autofluorescence counterscreen, microsphere flow cytometry; hits give high values. fluorescence intensity (concentration not given with the values). 360,000 tested, 3.1% active; in the data active = fluorescence intensity above about 16000; inconclusive = no clear call, values can overlap the other calls
# BoNT-F LC inh = inhibitors of Botulinum neurotoxin F light chain protease. 360,000 tested, 0.22% active. AID 588497. inhibition, % at 10 µM. Multiplex microsphere protease cleavage assay, flow cytometry; in the data active = inhibition above about 35%, passing the limit was not always enough; inconclusive = no clear call, values can overlap the other calls
# Hits are given with their value; i = inactive; ? = inconclusive; nt = no result shown. Sampled rows, rich in hits. Any-hit rate of the full collection: about 3.9%. Cut-off read from the data, not from the text of the source, unless noted: active = inhibition above about 30%; inconclusive = no clear call, values can overlap the other calls; inactive = below that.
SMILES,BoNT A protease,SARS 3CLpro inh,CCHF vOTU inh,Anthrax LF prot,Autofluor counter,BoNT-F LC inh
COC(=O)[C@]12C[C@H](CC(=O)NCc3ccc(C)o3)C(=O)N(Cc3ccco3)C1=C[C@H](COCc1ccccc1)O[C@@H]2C,nt,nt,i,nt,nt,nt
COc1ccc(OC)c(NC(=O)Nc2cccc(Cn3cccn3)c2)c1,i,i,i,i,21355,i
CC(C)Cn1c(-c2csc3c2CCCC3)n[nH]c1=S,i,i,nt,i,17069,i
O=C(Nc1c(-c2ccccc2)nc2ncccn12)c1ccc(F)cc1,nt,nt,i,nt,nt,nt
COC(=O)c1ccc(NS(=O)(=O)c2ccc(OC)cc2)cc1,?,i,i,i,22817,i
N#Cc1ccsc1NC(=O)CSc1ncn[nH]1,i,i,i,i,22762,i
O=Nc1c(O)ccc2cc(S(=O)(=O)O)ccc12,i,nt,nt,i,i,i
Cc1ccc(C(=O)NNC(=O)CSc2nnc(-c3ccncc3)n2C)cc1,i,i,i,i,16351,i
N=Cc1c(O)n(-c2cccc(Cl)c2)c(=O)[nH]c1=O,i,i,i,i,23754,i
CCOC(=O)c1ccc(NC(=O)NC(C)C2CCCO2)cc1 (centres undefined),i,i,i,i,21999,i
CC(=O)c1ccc(N2CCN(C(=S)Nc3ccccc3)CC2)cc1,i,i,i,i,i,i
O=C(CSc1nc2ccccc2n1Cc1ccccc1)NN=Cc1c[nH]c2ccccc12,nt,nt,i,nt,nt,nt
COc1cccc(NS(=O)(=O)c2c(C)cc(C)cc2C)c1,i,i,i,i,20856,i
CCNC(=O)N1CCN(c2ccc(N3CCN(Cc4ccccc4)[C@H](C)C3)c(C)c2)[C@H](C)C1,nt,nt,i,nt,nt,nt
COc1ccc(S(=O)(=O)Nc2cccc(NC(C)=O)c2)cc1,i,i,i,i,17504,i
COC(=O)[C@]12C[C@H](CC(=O)NCCc3ccccc3OC)C(=O)N(Cc3cccc4ccccc34)C1=C[C@H](C(C)(C)C)O[C@@H]2C,nt,nt,i,nt,nt,nt
COc1ccc(C2C(=O)N(CCc3ccccc3)CC(=O)N2C2CCCC2)cc1 (centres undefined),i,i,i,i,23925,i
Cc1cccc(CN2CCN(c3ccccn3)CC2)c1,?,i,i,i,23318,i
CC(C)=CCCC(C)CN(C)CCc1ccccn1 (centres undefined),i,i,i,i,21319,i
O=[N+]([O-])c1ccccc1S(=O)(=O)N1CCC(c2cn3ccccc3n2)CC1,nt,nt,i,nt,nt,nt
Cc1ccc(O)c(-c2cc(C(F)(F)F)[nH]n2)c1,?,i,i,i,21889,i
C=CCn1c(CNC(=O)c2cccs2)nnc1SCC(=O)c1ccc(Br)cc1,i,i,i,i,23917,i
Cc1ccc(CC(NC(=O)c2ccccc2)C(=O)NC(C)C(=O)O)cc1 (centres undefined),i,i,i,i,21689,i
CC(C)C(=O)c1cc2c(cc1NC(=O)Nc1cccc3ccccc13)OCCO2,nt,i,nt,nt,nt,nt
CCCCNC(=O)C[C@H]1C[C@@]2(C(=O)OC)C(=C[C@H](COCc3ccccc3)O[C@@H]2C)N(CCc2ccc(OC)c(OC)c2)C1=O,nt,nt,i,nt,nt,nt
SMILES,BoNT A protease,SARS 3CLpro inh,CCHF vOTU inh,Anthrax LF prot,Autofluor counter,BoNT-F LC inh
CCOC(=O)CSc1nc2ccccc2c(=O)n1-c1ccc(C(=O)NCCOC)cc1,i,i,i,i,21747,i
CCOC(=O)c1sc(=S)n(-c2ccccc2)c1SC,i,i,i,i,21506,i
COc1ccc(C(=O)NCc2ccccc2OC)cc1,i,i,i,i,21799,i
O=C1c2cccnc2C(O)N1Cc1ccc(F)cc1 (centres undefined),i,i,i,i,23014,i
O=C(Nc1ccc(S(=O)(=O)N2CCOCC2)cc1)c1ccco1,i,i,i,i,i,i
COC(=O)[C@H](CC(C)C)NC(=O)N1CCN(c2cccc(C(F)(F)F)c2)CC1,i,i,i,i,23638,i
COc1cc2c(cc1NC(=O)CSc1nnc(-c3cccc(Cl)c3)n1-c1ccccc1)oc1ccccc12,nt,nt,i,nt,nt,nt
O=C(O)c1cc(S(=O)(=O)N2CCCCC2)ccc1F,i,i,i,i,21594,i
CC1(C)Cc2nc3sc4c(OCc5ccccc5)ncnc4c3cc2CO1,i,i,i,i,i,i
O=CN(Cc1ccco1)C1(C(=O)NC2CCCCC2)CCCCC1,?,i,i,i,22071,i
COc1cc2c(cc1NC(=O)CSc1nnc(COc3ccccc3)n1Cc1ccco1)oc1ccccc12,nt,nt,i,nt,nt,nt
CCCCn1c(N)c(-c2nc3ccccc3s2)c2c([N+](=O)[O-])nn(CC)c(=O)c21,i,i,i,i,i,i
CCOC(=O)c1c(C2COc3ccccc3O2)csc1NC(=O)c1ccco1 (centres undefined),i,i,i,i,21244,i
COc1ccccc1CC(=O)O/N=C(\N)c1ccccn1,i,i,i,i,i,i
CC(C)(C)OC(=O)NCCCc1ccc2c(c1)[C@]1(CCC[C@@H](OCc3ccccc3)[C@@H]1NC(=O)CCc1ccccc1)C(=O)N2Cc1ccccc1,nt,nt,i,nt,nt,nt
CCc1nc(N)c(C#N)c(-c2cccnc2)c1C,i,i,i,i,17121,i
COC(=O)[C@]12C[C@H](CC(=O)NCCc3ccccc3OC)C(=O)N(Cc3cccc4ccccc34)C1=C[C@H](C1CCCC1)O[C@@H]2C,nt,nt,i,nt,nt,nt
Cc1ccc(-c2nnc(SCC(=O)NNC(=O)COc3cccc(C)c3)n2C)cc1,i,i,i,i,22497,i
CCOC(=O)Cc1nc(N2CCCN(C(C)=O)CC2)c2c(C)c(C(=O)OCC)sc2n1,nt,nt,i,nt,nt,nt
COC(=O)[C@]12C[C@H](CC(=O)NCC34CC5CC(CC(C5)C3)C4)C(=O)N(Cc3cccc4ccccc34)C1=C[C@H](COCc1ccccc1)O[C@@H]2C,nt,nt,i,nt,nt,nt
COc1ccc(C(=O)c2coc3c2C(=O)C(=O)c2ccccc2-3)cc1,i,i,i,i,i,i
COc1cccc(C(=O)N[C@H](C(=O)N2CCC[C@H]2C(=O)NCc2ccccc2)c2ccccc2)c1,nt,nt,i,nt,nt,nt
CCn1c(SCC(=O)NNC(=O)c2ccccc2)nnc1-c1ccncc1,?,i,i,i,22311,i
COC(=O)[C@]12C[C@H](CC(=O)N3CCN(C(=O)C4CC4)CC3)C(=O)N(CCc3ccc(OC)c(OC)c3)C1=C[C@H](COCc1ccccc1)O[C@@H]2C,nt,nt,i,nt,nt,nt
COc1cc(SC)ccc1C(=O)NCc1ccccc1,i,i,i,i,i,i
SMILES,BoNT A protease,SARS 3CLpro inh,CCHF vOTU inh,Anthrax LF prot,Autofluor counter,BoNT-F LC inh
COc1ccc(CCNCC(O)COc2cccc(C)c2)cc1OC (centres undefined),nt,nt,i,nt,nt,nt
CN(Cc1ccccc1)c1nc2c(c(=O)[nH]c(=O)n2C)n1Cc1ccccc1Cl,?,i,i,i,22859,i
O=C1C=C(N2CCOCC2)c2cccc3cccc1c23,i,nt,i,i,i,i
O=C1c2cccnc2C(=O)N1Cc1ccc(F)cc1,i,i,i,i,21659,i
CCn1c(-c2cccnc2Cl)nc2ccccc21,i,i,i,i,23168,i
C=CCNc1cccc2c1S(=O)(=O)N[C@H](Cc1ccccc1)CO2,nt,nt,i,nt,nt,nt
COc1ccc(C2NC3=C(CCCC3)C(C#N)(C#N)C2(C#N)C#N)cc1 (centres undefined),nt,i,nt,nt,nt,nt
CN(C)CC(=O)N[C@H]1C[C@@H]2O[C@H](CO)CC[C@@H]2O[C@@H]1CCc1ccc(-c2ccc(F)cc2)cc1,nt,nt,i,nt,nt,nt
O=C(NCc1ccccc1)C1(C(=O)C2CC2)CC(c2ccccn2)=NO1 (centres undefined),nt,nt,i,nt,nt,nt
COc1nc(OCC#N)nc(N2CCCCC2)n1,i,i,i,i,i,i
